Assay [1] is described as follows: Cytotoxicity counterscreen for inhibitors of SARS-CoV-2 cell entry (AID 1645845). Further: nearly all actives have a fitted effect of over 50% in size. Further: potency means the concentration at half of the fitted maximal effect. The procedure, abridged: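 ATP-content luminescence (ATPLite 1step, 15 min RT) read after 48 h compound exposure of Expi293F cells stably expressing human ACE2; normalized to cells-only wells and media-only wells.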
The nature of assay [2]: Primary qHTS to identify inhibitors of SARS-CoV-2 cell entry (AID 1645846). Further: nearly all actives have a fitted effect of over 45% in size. Further: potency means the concentration at half of the fitted maximal effect. Conditions: activity change, negative = inhibition: at 57.1 µM (top of the series) unless noted. In a few lines: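 Inhibition of spike-mediated entry was scored in human ACE2-transfected Expi293F cells. Particles were MLV-pseudotyped with Wuhan-Hu-1 S carrying a 19-aa C-terminal deletion; signal was luciferase after two days, scaled between spike PP and fusion-protein-free PP.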
On the technique in general: qHTS replaces the single test concentration by a dilution series.

A further assay has as its target Papain (Carica papaya) (UniProt P00784). As to the kind of experiment: Primary qHTS assay for inhibitors of the protease papain (AID 1645873; active means well fitted curve in the direction sought with a large enough effect; an effect the other way counts as inactive or inconclusive;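 further: papain turnover of Z-FR-AMC read as the AMC fluorescence gain over 10 min; on the % scale 0 is the no-effect control and ±100 the full control effect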).
Assay [3] can be described thus: Primary qHTS for inhibitors of nuclear receptor binding SET domain protein 2 (NSD2) in an isogenic RCH-ACV NSD2 p.E1099K mutant (9B) (AID 1645876; active means well fitted curve in the direction sought with a large enough effect; an effect the other way counts as inactive or inconclusive; further: nearly all actives have a fitted effect of over 70% in size; further: potency means the concentration at half of the fitted maximal effect).
The nature of assay [4]: Primary qHTS for inhibitors of nuclear receptor binding SET domain protein 2 (NSD2) in an RCH-ACV wild type WT cells (2C) (AID 1645877; active means well fitted curve in the direction sought with a large enough effect; an effect the other way counts as inactive or inconclusive; further: nearly all actives have a fitted effect of over 70% in size; further: potency means the concentration at half of the fitted maximal effect).

This is an account of results in PubChem BioAssay (NCATS).

Values joined by “and” are separate entries in the source; they are usually repeats but may differ in a detail not shown here. Identical values can stand only once. Records with an inconclusive call do not appear. A structure can be active in one record and inactive in another. Active and inactive are the calls of the source. Unless noted, the call rests on the fitted dose curve.

Papain (Carica papaya), sequence (P00784 whole entry, looked up, the tested form may be a part): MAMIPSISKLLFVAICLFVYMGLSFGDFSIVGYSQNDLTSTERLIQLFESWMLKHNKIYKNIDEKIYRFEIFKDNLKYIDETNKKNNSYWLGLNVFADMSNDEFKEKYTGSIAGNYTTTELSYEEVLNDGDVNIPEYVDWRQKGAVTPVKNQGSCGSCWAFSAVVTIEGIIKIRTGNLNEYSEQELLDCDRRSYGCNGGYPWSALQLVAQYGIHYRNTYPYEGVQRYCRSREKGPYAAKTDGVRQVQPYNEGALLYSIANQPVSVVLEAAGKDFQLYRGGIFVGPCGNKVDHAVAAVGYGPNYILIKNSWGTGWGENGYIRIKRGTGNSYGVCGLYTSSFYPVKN

As to `CCCN1CCO[C@@H]2c3cc(O)ccc3OC[C@H]21`, the Potency entry (in assay [1]; in assay [2]; in the assay with Papain (Carica papaya); in assay [3]; in assay [4]) was “inactive” throughout.

In the case of `O=C(NCC1CCOCC1)c1cnc(Nc2ccc(Cl)cc2Cl)nc1C(F)(F)F`, the Potency entry in assay [1], in assay [3] and in assay [4] was “inactive” in each case. The activity change, negative = inhibition in assay [2] is -4.18%.

For `CC(Cc1ccc(O)cc1)NCC(O)c1cc(O)cc(O)c1` (stereo unspecified), the Potency entry (in assay [1]; in assay [2]; with Papain (Carica papaya)) was “inactive” each time.

For `CCC(=O)O[C@@H]1C=C2CCC3C(CCC4(C)C3CC[C@@H]4OC(=O)CC)C2CC1` (stereo partly specified), the Potency result in assay [1] and in assay [3] was “inactive” throughout. In addition, the activity change, negative = inhibition in assay [2] was 4.26%.

`C[N+](C)(C)CC(=O)O`: the Potency result (in assay [1]; with Papain (Carica papaya)) was “inactive” throughout. Moreover, the activity change, negative = inhibition in assay [2] was -0.459% and -19.8%.

`CCN1CCN(C(=O)Cc2ccc(Nc3ncc(F)c(Nc4ccc(C(=O)Nc5ccccc5Cl)cc4)n3)cc2)CC1`: the Potency is 22.4 µM (active) in assay [1]; 8.91 µM (active) in assay [2]; 2.31 µM (active) and 2.63 µM (active) in assay [3]; 2.31 µM (active) and 2.35 µM (active) in assay [4].

In the case of `Cn1c(NCCN(CCO)CCCc2ccc([N+](=O)[O-])cc2)cc(=O)n(C)c1=O`, in assay [1], the Potency entry is “inactive”. The activity change, negative = inhibition in assay [2] is -16.7% and 1.27%.

On to `O=c1cccc2n1CC1CNC[C@H]2C1`, for which the Potency result in assay [1], in assay [3] and in assay [4] was “inactive” each time. Moreover, in assay [2], the activity change, negative = inhibition was -15.2%.

Consider `COC(=O)c1ccc2c(C(=Nc3ccc(N(C)C(=O)CN4CCN(C)CC4)cc3)c3ccccc3)c(O)[nH]c2c1`, for which, in assay [1], the Potency entry was “inactive”. Moreover, in assay [2], the Potency was 17.8 µM (active) and the activity change, negative = inhibition is -18.4%.

In the case of `O=S(=O)(F)Cc1ccccc1`, the Potency entry in assay [1], in assay [3] and in assay [4] was “inactive” each time. The activity change, negative = inhibition in assay [2] is -1.91%.

On to `COC(=O)c1cncn1C(C)c1ccccc1` (stereo unspecified), for which the Potency result in assay [1], in assay [2], in assay [3] and in assay [4] was “inactive” each time.

As to `CC(C)CCCC(C)CCCC(C)CCCCC(C)CCCC(C)CCCC(C)C` (stereo unspecified), the Potency result in assay [1] is “inactive”. Also, the activity change, negative = inhibition in assay [2] was -16.5%.
